Rows were chosen to be rich in hits. Some 19% of all compounds tested hit in one or more screens of this group.
TDP1 cell noCPT: qHTS for Inhibitors of human tyrosyl-DNA phosphodiesterase 1 (TDP1): qHTS in cells in absence of CPT; AID 686978, 2013; DT40 Tdp1-/- hTDP1 cells, no CPT, ATP luminescence, 48 h; 420,000 tested, 15% active; Potency, µM (doses to about 46.2 µM), most hits filed as inhibitors; note: nearly all actives have a fitted effect of over 55% in size
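Growth kinetics read by CellTiter-Glo luminescence after ≥48 hr at 37 °C. Cells: DT40 Tdp1-/- stably carrying human TDP1, 400 per well, compound exposure in the absence of CPT (DMSO vehicle).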
DT40 TDP1 CPT: qHTS for Inhibitors of human tyrosyl-DNA phosphodiesterase 1 (TDP1): qHTS in cells in presence of CPT; chicken DT40 Tdp1-/-;hTDP1 cells + 20 nM CPT, ATP luminescence, 48 h; Potency, µM (highest dose often 46.2 µM), usual class: inhibitors; 420,000 tested, 12% active; note: nearly all actives have a fitted effect of over 55% in size
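Chicken DT40 Tdp1-/- cells complemented with human TDP1, 400 cells/well, exposed to compounds plus 20 nM camptothecin for at least 48 h at 37 C; viability read as ATP content by CellTiter-Glo luminescence.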
HT1080-NT tox: qHTS for induction of synthetic lethality in tumor cells producing 2HG: qHTS for the HT-1080-NT fibrosarcoma cell line; AID 686970, 2013; 360,000 tested, 1.6% active; HT-1080-NT fibrosarcoma viability, CellTiter-Glo ATP luminescence, 48 h; Potency, µM (highest dose often 46.1 µM), usual class: cytotoxic;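 note: NT is the 2HG producing partner of a matched IDH1 knockdown line; nearly all actives have a fitted effect of over 55% in size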
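Viability of the 2HG-overproducing fibrosarcoma line after 48 hours of compound exposure at 37 degrees C was determined by luminescence with CellTiter-Glo, and concentration-effect curves were then fitted and categorized.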
IL-1B inflam inh: qHTS for Inhibitors of Inflammasome Signaling: IL-1-beta AlphaLISA Primary Screen | THP-1 LPS/ATP IL-1B secretion, AlphaLISA, 16 h; active compounds read low | activity change, % at 57.5 µM | 360,000 tested, 4.7% active | AID 743279, 2014; in the data active = activity change below about -50%; inconclusive = mostly about -30% to -49%
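Secreted IL-1B measured by AlphaLISA bead assay after 16 h compound exposure of THP-1 cells; compounds (final up to 57.5 uM) added 1 h before LPS (250 ng/mL) and ATP (1.25 mM) stimulation; lower signal means less secretion.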
HT1080 IDH1KD tx: qHTS for induction of synthetic lethality in tumor cells producing 2HG: qHTS for the HT-1080-IDH1KD cell line; HT-1080 IDH1 knockdown viability, ATP luminescence, 48 h; Potency, µM (titrated, usually from 46.1 µM), usual class: cytotoxic; 360,000 tested, 2% active; AID 686971, 2013
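Knockdown cells (IDH1KD HT-1080) received compounds 2 h after plating at 750 cells/well and were kept 48 h at 37 °C in 5% FBS RPMI. A CellTiter-Glo luminescence read gave % activity for curve fitting.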
A number is an active result; - = inactive; ? = inconclusive; . = not tested or not shown. Unless noted, calls come from the whole dose curve; as a rule, active = well fitted curve in the direction sought with a large enough effect; inconclusive = small, poorly fitted or top-dose-only effect, or another doubt; inactive = no such curve, though single readings can be large; an effect the other way counts as inactive or inconclusive.

SMILES	TDP1 cell noCPT	DT40 TDP1 CPT	HT1080-NT tox	IL-1B inflam inh	HT1080 IDH1KD tx
CCOC(=O)c1ccc(NC(=O)Cn2cc(C(=O)c3ccc(Cl)cc3)c(=O)c3ccc(C)nc32)cc1	3.26µM	4.61µM	.	.	.
CCN(CC)c1ccc(CNc2nc3ccccc3n2C)cc1	-	-	-	-	-
O=[N+]([O-])c1cccc(/C=N/Nc2cc(N3CCOCC3)ncn2)c1	?	?	-	-68	-
CCc1ccc(-n2nc3ccc(NC(=O)c4cc5ccccc5o4)cc3n2)cc1	4.6µM	?	.	.	.
Cc1cc(C(=O)NC2CCCc3c2cnn3-c2cccc(C)c2C)no1 (configuration not stated)	16µM	21µM	-	-	?
CCc1nnc(NC(=O)CSc2nnc(CNC(=O)c3cc(OC)c(OC)c(OC)c3)o2)s1	-	-	-	-	-
Cc1ccc(C)c(N2CCN(S(=O)(=O)c3ccc(C(=O)N(C)C)s3)CC2)c1	16µM	18µM	.	.	.
COCCN1CCN(C(=O)c2ccc3c(c2)S(=O)(=O)c2ccccc2C3=O)CC1	.	-	-	-	-
CCOc1cc(S(=O)(=O)NC2CCCCCC2)ccc1F	?	21µM	-	-	-
COc1ccccc1N1CCN(C(=O)c2sc3ncnc(N4CCN(c5ccccn5)CC4)c3c2C)CC1	4.6µM	4.6µM	15µM	-75	29µM
COC(=O)c1cc2occc2n1Cc1nc(-c2ccc(Cl)cc2)oc1C	?	?	-	-	-
CCN(CCO)c1nc(SC)nc2c1sc1nc(-c3ccco3)c3c(c12)CCC3	-	-	-	-	-
Cc1ccc(-n2nnc3c(=O)n(CC(=O)NCc4ccco4)cnc32)cc1	?	?	-	-	-
Cc1cc(C)n(CCNC(=O)C2CCC(=O)N(CCc3cccc(F)c3)C2)n1 (configuration not stated)	-	-	-	-	-
Cc1nnc(NC(=O)CSc2nc(CC(C)C)nc3c2c(=O)n(C)c(=O)n3C)s1	10µM	16µM	-	-	-
CCOC(=S)SSC(=S)OCC	-	-	.	.	.
O=C(Nc1ccccc1Cl)c1cc(C2CCCCN2S(=O)(=O)c2ccc(F)cc2F)on1 (configuration not stated)	20.6µM	16.4µM	-	-	-
CC(=O)Nc1ccc2nc(NC(=O)c3ccc([N+](=O)[O-])o3)sc2c1	?	?	?	-61	5.2µM
COc1cccc(CNC(=O)N2CCN(S(=O)(=O)c3ccc(Cl)cc3)CC2)c1	?	?	-	-	-
COc1cccc(C(=O)C[n+]2cccc3cc(OC)ccc32)c1	-	-	-	-	-
COC(/C(=N/O)c1ccc(Cl)cc1)c1ccccc1 (configuration not stated)	23.1µM	?	?	-	?
O=C(/C=C/c1nc2ccccc2s1)N1CCCCCC1	?	-	-	-	-
OCCOCCn1c(C(CO)Nc2nc(-c3cccc(Br)c3)cs2)nc2ccccc21 (configuration not stated)	18µM	?	-	-	-
Cn1c(SCC(=O)NCc2ccccc2)ncc(C(=O)Nc2ccccc2)c1=O	?	12µM	-	-	-
COc1ccc(-c2cc(C3CCN(C(=O)OC(C)(C)C)CC3)[nH]n2)cc1	?	?	-	-83.6	-
SMILES	TDP1 cell noCPT	DT40 TDP1 CPT	HT1080-NT tox	IL-1B inflam inh	HT1080 IDH1KD tx
O=C(NN1C(=O)c2ccccc2C1=O)c1ccccc1[N+](=O)[O-]	-	-	-	-	-
Cc1cc(NC(=O)c2ccccc2[N+](=O)[O-])ccc1Br	-	-	-	-	-
COc1ccccc1N=C1NC(=O)/C(=C/c2ccc(N(C)C)cc2)S1	1.84µM	2.06µM	7.31µM	-	3.26µM
CC1(Cc2ccc(C(F)(F)F)o2)C(=O)Nc2ccc(-c3cccc(C(F)(F)F)c3)cc21 (configuration not stated)	11.6µM	14.6µM	?	-	?
O=C(C1COc2ccccc2O1)N1CCN(c2nc3c(F)cccc3s2)CC1 (configuration not stated)	23µM	?	.	.	.
COc1ccc(C[C@@H]2CN3C(=NC[C@@H]3C)N2C[C@H](C)NC(=O)c2ccc(C)c(Br)c2)cc1	15µM	18µM	-	-	-
COC(=O)c1c(NC(=O)CCCOc2cccc(C)c2)sc2c1C(C(=O)OC)CC2 (configuration not stated)	14.6µM	16.4µM	.	.	.
Cc1ccc(Cn2c(=N)n(CC(O)c3ccco3)c3ccccc32)cc1 (configuration not stated)	16µM	-	?	-74	?
COc1ccc(C(C(=O)NC(C)(C)C)N(C(=O)CNC(=O)c2cccs2)c2ccc(C(C)C)cc2)cc1OC (configuration not stated)	-	-	?	-	?
CCOC(=O)N1CCN(c2ccc(S(=O)(=O)N(Cc3ccccc3)Cc3ccccc3)cn2)CC1	13µM	13µM	-	-	-
Cc1ccccc1CC1C(=O)Nc2ccc(Br)cc21 (configuration not stated)	?	-	.	.	.
Oc1c(Br)cc(Br)cc1C=Nc1ccc2[nH]ncc2c1	?	-	-	-	-
Cc1cc(C)nc(-n2nc(C)cc2NC(=O)CNCc2ccccc2)n1	?	-	-	-	-
COc1ccc(NC(=O)COc2ccc(C)nc2[N+](=O)[O-])cc1S(N)(=O)=O	?	9.2µM	-	-	-
COc1cccc(NC(=O)CN(C)C(=O)CNC(=O)c2ccc(Oc3ccccc3)cc2)c1	?	?	-	-96.3	-
CCOc1ccc(-c2nn(CC(=O)NC3CCCC3)c3c2cnc2ccc(F)cc23)cc1	-	-	.	.	.
CC(C)c1ccc(CN2CCC2(C)C(=O)Nc2ccc3c(c2)OCO3)cc1 (configuration not stated)	8.2µM	?	?	-	?
CC1(C)CC(=O)C2=C(C1)N1C(=C(C#N)C2c2ccc(Cl)cc2)N=C(N)c2ccccc21 (configuration not stated)	21µM	?	?	?	?
O=C(NCc1ccccc1)C(c1ccncc1)N(C(=O)c1csnn1)c1ccccc1F (configuration not stated)	-	-	-	-	-
COc1ccc(C2N(c3ccc4c(c3)OCCO4)C(=O)C2(F)F)cc1OC (configuration not stated)	-	-	-	-79	-
O=C1C(Cl)=C(Nc2ccc3cn[nH]c3c2)C(=O)c2ccccc21	2.1µM	1.6µM	?	-99	2.6µM
CC1CCN(S(=O)(=O)c2ccc3ncn(CC(=O)N(C)Cc4ccccc4)c(=O)c3c2)CC1	-	-	-	-	-
COc1ccc(N(Cc2ccccc2)C(=O)c2nc(S(C)(=O)=O)ncc2Cl)cc1	0.46µM	0.73µM	.	.	.
O=C(Cn1c(=O)oc2cc(Cl)ccc21)Nc1cccc(C(F)(F)F)c1	18µM	18µM	.	.	.

Screening results from PubChem.
